Measured values as given in the supplement of paper PMC11219838.
Unmarked numbers belong to inactive results.

Experiments:
Details in all cases: 60 µM; 5 days; temperature: 20 °C
Meloidogyne hapla J2 = assay: proportion of mobile M. hapla J2 relative to DMSO control (fraction of DMSO control); higher = more viable, less nematicidal, active = 0.7 or less
Summary of the method: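 About 25 M. hapla J2 were placed in each well of a 96-well plate in distilled water, and compound was pinned in to a final 60 µM with 0.6% v/v DMSO. The sealed plates were shaken at 200 rpm at 20 °C for 5 days, after which 2 µL of 1 M NaOH went into each well. Mobility was then scored under the microscope and divided by the mean value from DMSO-only wells on the same plate. Each plate held eight such DMSO wells, and two biological replicates were averaged.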

[1] = test system: Caenorhabditis elegans dauer (daf-2(e1370)); assay: proportion of mobile C. elegans dauer larvae relative to DMSO control (fraction of DMSO control); higher = more viable, less nematicidal, active = 0.63 or less; extreme values may be limits of the assay
Summary of the method: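 The proportion of mobile worms, relative to DMSO wells, was scored by dissection microscope and averaged over two biological replicates. Worms were C. elegans dauers, about 20 per well in liquid NGM in 96-well plates, generated from synchronized larvae on MYOB plates with E. coli OP50 at 25 °C for 48 h. They were treated with compound pinned to 60 µM final (0.6% v/v DMSO) and kept in sealed plates shaken at 200 rpm for 5 days at 20 °C.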

Ditylenchus dipsaci = assay: proportion of mobile D. dipsaci (mixed stage) relative to DMSO control (fraction of DMSO control); higher = more viable, less nematicidal, active = 0.86 or less; extreme values may be limits of the assay
Summary of the method: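 Ditylenchus dipsaci nematodes were cultured on pea plants in Gamborg B-5 agar, then extracted into water through a filter funnel, and roughly 20 worms in distilled water were placed in each well of a 96-well plate. Compound was pinned in to a final concentration of 60 µM (0.6% v/v DMSO), and the sealed plates were shaken at 200 rpm for 5 days at 20 °C. Mobile worms were counted under the microscope after 2 µL of 1 M NaOH was added. Mobility is given relative to DMSO controls as the mean of two biological replicates.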

| Structure (SMILES) | proportion of mobile M. hapla J2 (Meloidogyne hapla J2) | proportion of mobile C. elegans dauer larvae [1] | proportion of mobile D. dipsaci (Ditylenchus dipsaci) |
| --- | --- | --- | --- |
| CCC(=O)Nc1ccccc1-c1nc(-c2ccccn2)no1 | 0.865 | 1 | 1 |
| Cc1ccc(-c2noc(-c3ccccc3OCC(N)=O)n2)cc1 | 1.04 | 1 | 1 |
| CCOc1ccccc1NC(=O)CSc1nnc(-c2ccccc2)o1 | 0.977 | 1 | 1 |
| Cc1cccc(-c2noc(COc3cc(C)ccc3C)n2)c1 | 1.04 | 1 | 1 |
| O=C(Nc1ccccc1-c1nc(-c2cccnc2)no1)c1cc2ccccc2o1 | 0.919 | 1 | 0.9 |
| Clc1ccc(CSc2nnc(-c3ccccc3Cl)o2)cc1 | 0.888 | 1 | 1 |
| CCc1nnc(NC(=O)CSc2nnc(-c3cccc(C)c3)o2)s1 | 0.815 | 1 | 1 |
| CC(Oc1ccccc1)c1nc(-c2ccccn2)no1 (configuration not stated) | 0.937 | 1 | 1 |
| Brc1ccc(CSc2nnc(-c3ccncc3)o2)cc1 | 1.01 | 1 | 1 |
| Brc1cccc(-c2nc(-c3cccnc3)no2)c1 | 1.01 | 1 | 1 |
| Cc1cc(C)cc(OCc2nc(-c3cc(C)nc4ccccc34)no2)c1 | 1.02 | 1 | 1 |
| O=C(Nc1ccccc1-c1nc(-c2cccnc2)no1)c1cccc(Cl)c1 | 0.837 | 1 | 1 |
| CC(C)Oc1ccc(-c2nc(-c3ccccc3)no2)cc1 | 0.993 | 1 | 1 |
| Brc1ccc(OCc2nc(-c3cccnc3)no2)cc1 | 0.955 | 1 | 1 |
| COc1cccc(OCc2nc(-c3cccc(Br)c3)no2)c1 | 0.999 | 1 | 1 |
| Clc1ccc(-c2noc(-c3ccc4c(c3)OCCO4)n2)cc1 | 1.02 | 1 | 1 |
| O=C(CSc1nnc(-c2cccc(Br)c2)o1)c1ccc2c(c1)CCCC2 | 0.967 | 1 | 1 |

| Structure (SMILES) | proportion of mobile M. hapla J2 (Meloidogyne hapla J2) | proportion of mobile C. elegans dauer larvae [1] | proportion of mobile D. dipsaci (Ditylenchus dipsaci) |
| --- | --- | --- | --- |
| Cc1cccc(-c2noc(-c3cccc(Br)c3)n2)c1 | 0.87 | 1 | 1 |
| Cc1ccc(OCc2nc(-c3ccc(Cl)cc3)no2)c(C)c1 | 0.997 | 1 | 1 |
| Brc1ccc(-c2nc(-c3cccnc3)no2)cc1 | 0.984 | 0.552 (active) | 1 |
| Cc1ccc(SCc2nc(-c3ccc(C)cc3)no2)cc1 | 0.854 | 1 | 1 |
| CCOc1nc(-c2ccc(C)cc2)ccc1-c1noc(-c2ccc(F)cc2)n1 | 0.829 | 1 | 1 |
| Cc1cc(C)c(OCc2nc(-c3ccncc3)no2)c(C)c1 | 0.938 | 1 | 1 |
| Cc1cccc(-c2noc(C3CCCCC3)n2)c1 | 1.01 | 1 | 1 |
| O=C(CSc1nnc(-c2ccco2)o1)NC1CCCCC1 | 0.824 | 1 | 1 |
| Cc1ccc(-c2nc(-c3ccc(Br)cc3)no2)cc1 | 0.916 | 1 | 1 |
| C#CCOc1ccc(-c2nc(-c3ccccc3)no2)cc1 | 1.06 | 1 | 1 |
| Fc1ccc(-c2noc(COc3ccccc3Cl)n2)cc1 | 1.03 | 1 | 1 |
| COc1ccc(-c2nc(-c3ccccc3Cl)no2)cc1 | 0.964 | 1 | 1 |
| O=C(CSc1nnc(-c2ccc(Br)cc2)o1)OCc1ccccc1 | 1.02 | 1 | 1 |
| COc1ccc(-c2nnc(SCc3csc(N)n3)o2)cc1 | 0.941 | 1 | 1 |
| Cc1cc(Cl)ccc1NC(=O)CSc1nnc(-c2ccncc2)o1 | 0.974 | 1 | 1 |
| Fc1ccc(OCc2nc(-c3ccccc3)no2)cc1 | 1.02 | 1 | 1 |
| Cc1cccc(-c2noc(COc3ccc(Cl)cc3C)n2)c1 | 0.925 | 1 | 1 |
